# In PubChem BioAssay AID463173 (ICCB-Longwood Screening Facility, Harvard Medical School, 2010):
# Hit rate of the full screen: of about 52,000 compounds, about 4,300 (8.3%) were called active. Rule as the data show it: active = survival mostly below about 52% (no sharp cut-off); inactive = mostly above about 56%. For the sample, actives were picked, then their nearest neighbours and some compounds at random.
# Test system: DeltatarO mutant
# Experiment: S. aureus survival, RN4220 and DeltatarO strains – OD600, teichoic acid synthesis inhibitors, primary screen (AID 463173)
# Conditions: S. aureus RN4220 wild type/DeltatarO growth, OD600, 18 h, hits give low values, screened at 18.75 µg/mL (by protocol)
row,SMILES,survival
1,Cc1ccccc1Cn1c2ccccc2c2cnn(CC(=O)NCCc3ccccc3)c(=O)c21,96% (inactive)
2,COc1ccc(C)cc1NC(=O)c1nnn(Cc2cccc(Br)c2)c1N,87% (inactive)
3,CCC(Sc1nc2ncccc2o1)C(=O)Nc1ccc(OC)c(OC)c1 (stereo not drawn),79% (inactive)
4,Cc1ccc(/C=C/C(=O)Nc2ccccc2C(N)=O)o1,64% (inactive)
5,CCc1cccc(NC(=O)C(Cc2ccccc2)NS(=O)(=O)c2cccs2)c1 (stereo not drawn),44% (active)
6,Cc1cc(Cl)ccc1OCCSc1nnc(-c2cccs2)o1,37% (active)
7,Fc1ccc(-n2ncc3c(N4CCC(Cc5ccccc5)CC4)ncnc32)cc1,90% (inactive)
8,O=C(Nc1ccc(F)cc1F)c1cc2c(=O)n3ccccc3nc2s1,75% (inactive)
9,COc1ccccc1N1CCN(c2ncnc3c2cnn3-c2ccc(C)cc2)CC1,91% (inactive)
10,COc1ccc(C2CC(=O)Nc3c2c(=O)[nH]c2nc4ccccc4n32)cc1 (stereo not drawn),66% (inactive)
11,CCCNc1ccc(-c2nc(-c3ccccn3)no2)cc1[N+](=O)[O-],111% (inactive)
12,COc1cc(NC(=O)Cn2c(=O)n(C(C)C)c(=O)c3oc4ccccc4c32)cc(OC)c1,47% (active)
13,CCCOc1ccc(C2C3CN(CC)CC=C3C(C#N)=C(N)C2(C#N)C#N)cc1OC (stereo not drawn),0% (active)
14,Cc1oc2ncnc(N3CCOCC3)c2c1C(=O)NCCc1ccccc1,89% (inactive)
15,CN(C)CCNc1ccc(Cl)nn1,96% (inactive)
16,Cc1ccc(NC(=O)Cn2nc(-c3ccc(Cl)cc3)c3ccccc3c2=O)cc1,38% (active)
17,O=C(COc1ccccc1F)Nc1ccc2oc(-c3cccc(Cl)c3)nc2c1,102% (inactive)
18,CCOC(=O)c1cc(S(=O)(=O)N2CCN(c3ccccc3F)CC2)[nH]n1,-5% (active)
19,Cc1ccc(-c2nc3ncccc3o2)cc1NC(=O)c1ccc(-c2ccc(Cl)cc2)o1,35% (active)
20,CCOC(=O)c1c(C)oc2ncnc(Nc3cc(C)cc(C)c3)c12,94% (inactive)
21,O=C1C2C3c4ccccc4C(c4ccccc43)C2C(=O)N1Cc1ccccn1 (stereo not drawn),83% (inactive)
22,Cc1ccc(-n2ncc(C(=O)NCCCN3CCN(C)CC3)c2C2CCN(C(=O)OC(C)(C)C)CC2)cc1,96% (inactive)
23,Cc1c(C(=O)Nc2ccncc2)oc2ccccc12,98% (inactive)
24,CCc1ccccc1N1C(=O)N(CC(=O)c2ccc(OC)cc2)c2ccccc2S1(=O)=O,79% (inactive)

row,SMILES,survival
1,CCOC(=O)c1cccc(NC(=O)c2cn(-c3cccc(OC)c3)c(=O)c3ccccc23)c1,60% (inactive)
2,COC(=O)c1ccc(Cl)cc1NC(=O)NCCc1c(C)nn(C)c1C,81% (inactive)
3,COCCNC(=O)CCn1c(=O)[nH]c2cc(OC)c(OC)cc2c1=O,90% (inactive)
4,CCc1ccccc1N(C)C(=O)Cn1cnc2sc(C)c(S(=O)(=O)N3CCC(C)CC3)c2c1=O,71% (inactive)
5,O=C(Cc1ccc(Cl)cc1)NCCN1CCOCC1,91% (inactive)
6,Cc1cc(C)cc(NC(=O)C2CCN(S(=O)(=O)c3cccc(-c4noc(C)n4)c3)CC2)c1,-5% (active)
7,CC(C)(C)C(=O)N1CCCC(c2nc3c(nnn3Cc3ccc(C(C)(C)C)cc3)c(=O)[nH]2)C1 (stereo not drawn),1% (active)
8,CCOC(=O)C1CCCN(C(=O)c2ccc3c(c2)sc2nc(-c4cccc(OC)c4)cn23)C1 (stereo not drawn),77% (inactive)
9,C=Cc1ccc(CN2C(=O)N(c3ccc(C)c(C)c3)S(=O)(=O)c3ccccc32)cc1,84% (inactive)
10,CC(=O)c1ccc(NC(=O)CSc2ccc3nnc(CCNS(=O)(=O)c4ccc(C)cc4)n3n2)cc1,67% (inactive)
11,CCOc1ccc(-c2cn3c(n2)sc2cc(C(=O)NCCCN4CCCCCC4)ccc23)cc1,-2% (active)
12,CCCC12CN3CC(CCC)(CN(C1)C3c1ccc(OCc3ccccc3)cc1)C2=O (stereo not drawn),112% (inactive)
13,COc1ccc(CNC(=O)COCc2cc(-c3cccs3)on2)cc1,107% (inactive)
14,O=C(NCc1ccccc1Cl)C1CCCN(c2nc3ccccc3n3cccc23)C1 (stereo not drawn),46% (active)
15,CCCN1CCN(CCCNC(=O)c2cc3c(s2)-c2c(C)cccc2OC3)CC1,127% (inactive)
16,CCOC(=O)c1c(-c2cccs2)csc1NC(C)=O,69% (inactive)
17,COc1ccc(Cl)cc1NS(=O)(=O)c1ccc2c(c1)NC(=O)CC(=O)N2,88% (inactive)
18,CC(=O)c1ccc(NC(=O)c2cc(-c3ccc(Cl)c(Cl)c3)on2)cc1,47% (active)
19,CCOC(=O)c1cnc2c(C)c(Cl)ccc2c1NCCc1ccc(OC)c(OC)c1,17% (active)
20,COc1cccc(NC(=O)c2nnn(Cc3ccc(OC)c(Br)c3)c2N)c1,57% (inactive)
21,O=C1c2oc3ccccc3c(=O)c2C(c2cccc(O)c2)N1Cc1ccc(F)cc1 (stereo not drawn),77% (inactive)
22,CCn1c(=O)c2sccc2n2c(CCC(=O)Nc3ccc(F)cc3)nnc12,82% (inactive)
23,O=C(Nc1sc2c(c1C(=O)NCc1ccccc1)CCCC2)c1cc(=O)c2ccccc2o1,67% (inactive)
24,COC(=O)c1c(C)sc(-c2c(-c3ccc4c(c3)OCCO4)[nH]c3c2c(=O)[nH]c(=O)n3C)c1O,37% (active)

row,SMILES,survival
1,COc1cc(NC(=O)c2cc3c(=O)n(Cc4cccs4)ccc3nc2C)cc(OC)c1OC,0% (active)
2,CC1CCN(S(=O)(=O)c2ccc3c(c2)N(CC(=O)NCCN(C)C)C(=O)CS3)CC1,108% (inactive)
3,COC(=O)C1=C(C)NC2=C(C(=O)c3ccccc32)C1c1ccc(O)c(OC)c1 (stereo not drawn),85% (inactive)
4,COc1cc(NC(=O)N2c3ccccc3Sc3ccccc32)cc(OC)c1,62% (inactive)
5,CCOc1ccc(-c2nc(Cn3ccn4nc(-c5ccc(OCC)c(Cl)c5)cc4c3=O)c(C)o2)cc1,96% (inactive)
6,COc1cc(C2c3c(-c4ccc(C)cc4)n[nH]c3C(=O)N2c2ccc(F)cc2)ccc1O (stereo not drawn),95% (inactive)
7,O=C(COCc1cc(-c2ccc(F)cc2)on1)Nc1cc(Cl)ccc1O,74% (inactive)
8,CC1CCN(S(=O)(=O)c2ccc3c(c2)N(CC(=O)O)C(=O)CO3)CC1,94% (inactive)
9,CCOc1ccc(CC(=O)NCCc2csc(-c3ccc(C)cc3)n2)cc1,88% (inactive)
10,COc1ccc(/C=C2\SC(=S)N(CCC(=O)NCCO)C2=O)cc1,104% (inactive)
11,CCN(CCCNC(=O)c1cc2cc3ccc(OC)cc3nc2s1)c1cccc(C)c1,83% (inactive)
12,O=C(CSc1nc2ccccc2o1)Nc1ccc(S(=O)(=O)NC2CCCC2)cc1,66% (inactive)
13,O=C(NCc1cccc(Cl)c1)C1CCCN(c2nn3cc(-c4ccc(F)cc4)nc3s2)C1 (stereo not drawn),87% (inactive)
14,Cc1ccc(-n2ncc3c(NCCCn4ccnc4)ncnc32)cc1C,84% (inactive)
15,Cc1ccc(NC(=O)C2CCN(c3nnc(C)c4c(C)n(-c5ccccc5)nc34)CC2)cc1Cl,71% (inactive)
16,CCOc1ccc(CNC(=O)Cn2c(=O)c3cccn3c3cccnc32)cc1,70% (inactive)
17,COc1ccc(C(=O)Oc2c(Sc3ccc(C)cc3)c(C)nn2C(C)(C)C)c(OC)c1,49% (inactive)
18,COc1ccc(CNC(=O)c2ccc3c(c2)CCN3S(=O)(=O)c2ccc(C)cc2)cc1,55% (inactive)
19,CCOc1cc(C2c3c(-c4cc(C)ccc4O)n[nH]c3C(=O)N2CCCOC(C)C)ccc1O (stereo not drawn),90% (inactive)
20,O=C(COc1ccc(S(=O)(=O)N2CCCC2)cc1)N1CCCC1,91% (inactive)
21,CCN(CC)c1ccc(NC(=O)c2cnn(-c3ccccc3)c2-n2cccc2)c(C)c1,115% (inactive)
22,CCN(C(=O)C1CCCN(c2ncnc3c2nc2n3CCCCC2)C1)c1cccc(Cl)c1 (stereo not drawn),82% (inactive)
23,COc1ccc(CCNc2nc(-c3ccc(OC)c(OC)c3)cc(C(F)(F)F)n2)cc1OC,4% (active)
24,COc1ccc(S(=O)(=O)c2c(SC)nn(Cc3ccccc3C)c2NC(C)=O)cc1,55% (inactive)

row,SMILES,survival
1,Cc1ccc(OCCCn2c(CCNC(=O)C3CCCCC3)nc3ccccc32)c(C)c1,64% (inactive)
2,COc1ccc(C(=O)Nc2nc3nc(C)c(Cl)c(=O)n3[nH]2)cc1,100% (inactive)
3,COc1ccc(CNC(=O)CCc2c(C)nn(-c3ccc(N4CCCC4)nn3)c2C)c(OC)c1,75% (inactive)
4,CCCn1c(N2CCN(C(=O)Nc3ccc(OC)cc3)CC2)nc2ccccc21,104% (inactive)
5,Cc1cccc(NC(=O)CCCCCn2c(=O)[nH]c3ccsc3c2=O)c1,33% (active)
6,CC(=O)c1ccc(NC(=O)CC2Oc3ccc(C)cc3NC2=O)cc1 (stereo not drawn),85% (inactive)
7,O=C1CC(c2nnc(Cc3ccc(F)cc3)o2)CN1c1ccccc1 (stereo not drawn),134% (inactive)
8,COC(=O)/C(C#N)=C/c1ccc(-c2ccccc2)o1,75% (inactive)
9,O=C(CNC(=O)c1ccccc1Cl)OCc1cc(=O)n2nc(C3CC3)sc2n1,78% (inactive)
10,Cc1ccc(-c2cnc(NC(=O)CCC(=O)N3CCCCC3)n2C)cc1,91% (inactive)
11,CCN1CCN(C(=O)c2cnn(-c3ccc(F)cc3)c2-n2cccc2)CC1,135% (inactive)
12,Cc1cccc(CS(=O)(=O)Cc2ccc(C(=O)NCc3ccc(Cl)cc3)o2)c1,130% (inactive)
13,Cc1cccc(Cn2c(-c3cccc(Br)c3)nc3ccccc32)c1,122% (inactive)
14,CCN(CC)C(=O)c1cc(-c2ccc(Cl)cc2)on1,36% (active)
15,O=C(NCc1ccccc1)C1CCCN(c2ncccn2)C1 (stereo not drawn),88% (inactive)
16,Cc1cccc(N2CCN(C(=O)CCc3c(C)nc4ncnn4c3C)CC2)c1C,79% (inactive)
17,CCN1CCN(C(=O)c2cnn(-c3ccc(F)cc3F)c2C2CCN(C(=O)OC(C)(C)C)CC2)CC1,86% (inactive)
18,CC(NC(=O)Cn1c(=O)oc2cc(S(=O)(=O)N3CCCCCC3)ccc21)c1ccccc1 (stereo not drawn),82% (inactive)
19,Nc1nnc(CCC(CCc2nnc(N)s2)(CCc2nnc(N)s2)C(=O)c2ccccc2)s1,92% (inactive)
20,CCc1[nH]nc2c1C1(C(=O)N(CC)c3ccccc31)C(C#N)=C(N)O2 (stereo not drawn),78% (inactive)
21,CCCN(CCC)C(=O)Cn1c(=O)n(-c2cccc(C(F)(F)F)c2)c(=O)c2c(C)c(C)sc21,44% (inactive)
